Source: PubChem
Bcl-xL primary: Bcl-xL (human) inhibition. inhibition, % at 10.9 µM. Q07817. AID 2129. GST-Bcl-xL / FITC-Bim BH3 peptide fluorescence polarization. 320,000 tested, 0.7% active;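 active = inhibition above the mean of all tested compounds plus 3 SD, cutoff set per campaign, cut at about 30% in these data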;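 also: 0% = DMSO wells and 100% = unlabeled Bim-BH3 peptide competitor; inhibitors lower millipolarization by displacing the labeled peptide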
Target sequence (Q07817 whole entry, looked up): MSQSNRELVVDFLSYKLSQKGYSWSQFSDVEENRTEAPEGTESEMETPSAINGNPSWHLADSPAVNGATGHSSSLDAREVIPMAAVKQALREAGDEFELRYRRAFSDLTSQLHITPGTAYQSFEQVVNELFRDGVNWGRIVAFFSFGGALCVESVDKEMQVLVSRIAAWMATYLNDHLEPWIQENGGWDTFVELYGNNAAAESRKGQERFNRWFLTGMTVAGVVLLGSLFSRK
Bim-Mcl-1: inhibitors of Bim-Mcl-1 interaction, human; 190,000 tested, 0.1% active; Bead-based flow cytometry, Bim peptide-Mcl-1 binding; inhibition, % at 10 µM; Q07820; in the data active = inhibition above about 40%;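 also: 0% = no compound tracer wells and 100% = peptide blocker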
Target sequence (Q07820 whole entry, looked up): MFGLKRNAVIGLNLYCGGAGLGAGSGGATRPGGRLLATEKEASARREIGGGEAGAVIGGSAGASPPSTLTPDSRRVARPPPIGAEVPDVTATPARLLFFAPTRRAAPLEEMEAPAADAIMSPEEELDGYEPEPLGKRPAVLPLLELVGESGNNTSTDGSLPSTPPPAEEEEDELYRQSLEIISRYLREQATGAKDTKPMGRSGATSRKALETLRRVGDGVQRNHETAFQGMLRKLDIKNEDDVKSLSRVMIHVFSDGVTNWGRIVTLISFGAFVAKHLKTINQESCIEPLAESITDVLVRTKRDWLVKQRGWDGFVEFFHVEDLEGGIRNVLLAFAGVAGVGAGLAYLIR
Mcl1-Noxa inh: Mcl-1/Noxa interaction inhibition. 220,000 tested, 1.5% active. AID 1022. TR-FRET Mcl-1/Noxa peptide binding, 2 h. Q07820. inhibition, % at 21.7 µM;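 active = compounds that cut the protein-peptide binding signal by more than 50% relative to plate controls in a single-dose test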;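 also: His-tagged Mcl-1 with rhodamine Noxa BH3 peptide and terbium anti-His antibody; 0% = Mcl-1 plus Noxa peptide wells and 100% = peptide-only wells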
Mcl1-Bid inh: disrupts binding of human Mcl-1 to Bid peptide; TR-FRET Mcl-1/Bid-Dy647 peptide binding, 1536-well; inhibition, % at 21.7 µM; 220,000 tested, 0.97% active;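 active = compounds that cut the binding signal by more than half at the single screening dose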;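 also: His-tagged Mcl-1 with europium anti-His antibody binding Bid BH3 peptide; 0% = Mcl-1 plus peptide wells and 100% = peptide-only wells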
MCL1 BIM primary: inhibitors of human MCL1 binding to BIM-BH3 peptide; Q07820; GST-MCL1 / FITC-Bim-BH3 fluorescence polarization; inhibition, % at 10.9 µM; 320,000 tested, 0.68% active;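 active = inhibition above the mean inhibition of all tested compounds plus 3 SD, set per campaign, cut at about 40% in these data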;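 also: 0% = DMSO wells and 100% = unlabeled Bim-BH3 peptide control; higher means more loss of mP so more displacement of Bim peptide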
GLD-1 TGE inh: GLD-1-TGE RNA interaction inhibition (C. elegans); purified GLD-1 + fluorescein TGE RNA, fluorescence polarization; inhibition, % at 5.96 µM; 320,000 tested, 0.44% active; AID 2280;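 active = percent inhibition above a per-plate cutoff, the plate mean of test compounds plus 3 SD, cut at about 30% in these data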;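 also: 0% = DMSO wells with GLD-1 and probe and 100% = wells lacking GLD-1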
Numbers without * were called inactive; . = not tested or not shown. Compounds with a hit are over-represented: about 2.3% of the library has one in this group of screens.

SMILES	Bcl-xL primary	Bim-Mcl-1	Mcl1-Noxa inh	Mcl1-Bid inh	MCL1 BIM primary	GLD-1 TGE inh
CC(=O)N1CCN(c2ccc(N)cc2)CC1	4.3	.	.	.	-0.9	1.6
O=C(COC(=O)/C=C/c1cccc(F)c1)NC(=O)NC1CCCC1	.	.	.	.	.	0.2
Cc1ccc(Cl)c2c1=NC(=O)C=2c1[nH]c(=S)[nH]c1O	9.0	1.0	53.0*	-100.4	6.4	-12.6
CC1(C(=O)NNC(=O)C2CCCCC2)CC1(Cl)Cl (stereo not drawn)	6.4	.	-13.9	99.0*	4.3	6.6
COC(=O)c1ccc(N2C(=O)CC(Sc3n[nH]c(C)n3)C2=O)cc1 (stereo not drawn)	-0.6	0.0	52.8*	-16.8	-1.0	5.8
CCOC(=O)C[n+]1c(C)sc2ccc(OC)cc21	2.2	-3.0	53.8*	-94.8	2.8	-0.1
Cc1onc(-c2ccccc2)c1C(=O)NCCc1ccncc1	6.6	.	.	.	3.2	2.3
COc1ccc(C2=Nc3cccc4cccc(c34)N2)cc1	6.5	4.0	35.0	-72.0	10.8	1.6
Cc1ccc(-c2nn(C)c(=O)c3ccccc23)cc1CNC(=O)Cn1nc(-c2ccccc2)c2ccccc2c1=O	.	-31.0	-23.4	76.6*	.	.
Cc1nc(NC(=O)c2ccccc2)sc1-c1csc(Nc2ccc(C(=O)O)cc2)n1	.	.	90.4*	91.1*	.	.
COc1cc(C(CC(=O)N2CCCC2)c2c(OC)cc(OC)c3ccc(=O)oc23)cc(OC)c1OC (stereo not drawn)	35.6*	.	-5.9	-53.2	38.5	55.4*
CC(C(=O)Nc1cccnc1)N1C(=O)C2C3C=CC(C3)C2C1=O (stereo not drawn)	89.2*	0.0	-4.6	-22.4	6.3	-3.6
COc1ccc(OC)c(-n2c(N)c(C(=O)NCC3CCCO3)c3nc4ccccc4nc32)c1 (stereo not drawn)	.	0.0	14.8	92.9*	.	.
CCCC(=O)Nc1ccc2nc(SCC(=O)N3CCCC3)sc2c1	-0.2	0.0	8.7	-21.4	7.4	-1.4
Cc1cc2nc(-c3ccc(SCc4ccc(C(=O)O)cc4)nc3)[nH]c2cc1C	10.3	4.0	75.8*	-61.7	1.2	-1.6
O=C1CCCC2=C1C(c1ccc(O)c(O)c1)c1c(ccc3ncccc13)N2 (stereo not drawn)	35.7*	7.0	78.8*	-44.2	52.1*	0.6
Cc1c(C)n(Cc2ccccc2)c2ccc(C(=O)OCCN(C)C)cc12	-3.1	-3.0	26.4	-22.2	-10.8	7.9
Cc1ccc(C(=O)NCC(c2ccc(F)cc2)N2CCOCC2)cc1 (stereo not drawn)	-5.4	.	-9.5	-8.4	-14.8	7.9
Nc1cccc2c1C(=O)N(C(=O)c1ccc(Cl)c(S(=O)(=O)N3CCCCCC3)c1)C2=O	37.2*	-1.0	-16.6	-11.9	33.2	26.4
O=C(NCc1nc2ncc(Br)cc2[nH]1)c1ccccc1	12.3	-1.0	5.9	73.4*	13.3	3.0
CCC(CC)N1CCN(CC2CC=CCC2)CC1 (stereo not drawn)	3.4	-1.0	30.9	41.8	2.0	0.2
COc1cc(/C=N/N2C(=O)c3ccccc3C2=O)ccc1O	2.9	0.0	27.2	-34.2	6.5	-1.9
Cc1ccc2c(CC(=O)OCc3cc(=O)n4c(n3)sc3ccccc34)coc2c1	6.9	0.0	39.5	-34.1	23.0	3.4
COc1cc(CNCc2ccncc2)cc(Br)c1OCc1ccccc1F	4.0	0.0	36.4	55.1*	11.2	5.6
CCC(C)[C@H](NC(=O)C1CC(=O)N(c2ccc3c(c2)OCCO3)C1)C(=O)NC1CCCC1 (stereo partly drawn)	0.9	.	.	.	-4.1	3.7
SMILES	Bcl-xL primary	Bim-Mcl-1	Mcl1-Noxa inh	Mcl1-Bid inh	MCL1 BIM primary	GLD-1 TGE inh
C[C@H](CO)N1C[C@H](C)[C@@H](CN(C)Cc2ccc(C(=O)O)cc2)Oc2ccc(NS(=O)(=O)c3cn(C)cn3)cc2C1=O	.	.	.	.	.	2.9
COc1cc2c(cc1OC)CN(c1ccc3ccccc3n1)CC2	-5.3	.	.	.	-6.8	-10.4
CC1CCN(C(=O)CSc2nc(N)c(NC(=O)c3ccccc3)c(=O)[nH]2)CC1	1.2	.	.	.	3.4	-0.2
COc1ccc(N2Cc3cccc(C(=O)NC(C)CCc4ccco4)c3C2=O)cc1 (stereo not drawn)	-0.7	-1.0	64.8*	-10.3	5.6	6.3
O=C(Oc1ccc(-c2cnc3ccccc3n2)cc1)c1cc([N+](=O)[O-])ccc1Cl	9.3	-2.0	-1.9	32.1	10.7	-3.1
N#CC1=C(N)N(c2ccccc2)C(c2ccccc2)C1(C#N)C#N (stereo not drawn)	1.7	2.0	.	.	4.0	4.0
Cc1ccc(C)c(NC(=O)C2CCCN2/C=C/C(=O)C(F)(F)F)c1 (stereo not drawn)	2.0	-2.0	-7.0	72.1*	-5.0	-2.5
Cc1ccc(C)c(S(=O)(=O)C(C#N)c2nc3ccccc3nc2N2CCOCC2)c1 (stereo not drawn)	12.6	-7.0	21.0	5.9	13.3	11.7
CC(=O)Nc1sc(N/N=C\c2ccccc2Cl)nc1-c1cccs1	8.5	-2.0	61.1*	7.4	9.3	6.1
O=C(O)c1cccc(N/N=C/C2=C(Cl)c3cc(Cl)ccc3SC2)c1	.	4.0	103.5*	88.6*	.	.
CC1(C)CC(=O)C=C(c2cccc(Cl)c2O)C1	4.3	.	.	.	-1.4	2.5
O=C(O)Cn1cnc2c(=S)nc[nH]c21	3.9	.	8.8	98.8*	-3.1	0.7
Cc1ccc(C(=O)Nc2c(-c3cccs3)c(=O)c3ccccc3n2C)cc1	2.8	1.0	-0.1	66.3*	-0.2	-1.2
COc1cc(/C=N/Nc2ccc(C(=O)O)cc2)ccc1O	10.6	2.0	63.4*	-51.0	12.9	9.4
CCOC(=O)N1CCN(CC(=O)Nc2cc(OCC)ccc2OCC)CC1	6.0	-4.0	33.9	60.4*	-0.1	1.3
C/C(=N/NC(=O)c1cc(C)[nH]n1)c1ccncc1	4.6	.	.	.	0.9	3.3
COc1ccc(CC(=O)NNC(=O)c2cc(C)oc2C)cc1OC	-1.4	.	.	.	5.7	-0.4
CCN(C(=O)COC(=O)c1nccnc1N)c1cccc2ccccc12	.	.	.	.	.	4.0
O=C(NC1CCCCCCC1)c1ccc2c(c1)OCO2	5.2	1.0	-10.3	-19.5	5.8	-1.7
Cc1ccc(-c2cc(-c3ccccc3)c(C#N)c(N)n2)o1	25.8	-4.0	64.6*	18.9	25.7	23.9
CCc1c(C)nc2ncnn2c1N1CCC(C(=O)Nc2ccccc2)CC1	4.6	1.0	-26.0	-2.6	0.6	3.9
O=C1N=c2ccccc2=C1c1[nH]c(=S)[nH]c1O	13.5	-4.0	65.5*	-24.0	15.8	2.4
COc1cccc(NC(=O)CN2C(=O)NC3(CCCc4ccccc43)C2=O)c1 (stereo not drawn)	-10.5	.	.	.	-14.9	1.8
O=C(O)c1ccc(NS(=O)(=O)c2cccc(C(=O)Nc3ccc(Br)cc3)c2)cc1	6.5	.	.	.	0.3	-4.2
O=C(NCc1ccco1)Nc1ccc2nsnc2c1	4.0	3.0	16.4	-0.3	-11.9	-0.3
